Pin1 inh: qHTS Assay to Find Inhibitors of Pin1; actives 0.009% (n = 390,000); Pin1 FP peptide displacement, HiFluor488, 10 min; Potency, µM (doses to about 115 µM), usual class: inhibitors; Peptidyl-prolyl cis-trans isomerase NIMA-interacting 1 (Homo sapiens), Q13526; active means well fitted inhibition curve with a large enough effect in the polarisation, with a control signal flat, not every such curve was filed as active; inconclusive means small, poorly fitted or top-dose-only effect, or effect the other way, or a change in a side signal; inactive means no such curve, though single readings can be large or run the other way; the % refers to the polarisation
Target sequence (Q13526 whole entry, looked up): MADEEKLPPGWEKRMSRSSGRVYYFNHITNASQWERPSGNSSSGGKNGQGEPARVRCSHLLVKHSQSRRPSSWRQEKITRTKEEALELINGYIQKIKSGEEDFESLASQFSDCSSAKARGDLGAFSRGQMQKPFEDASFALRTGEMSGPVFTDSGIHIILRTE
Tb PFK inh: qHTS Assay to Find Inhibitors of T. brucei phosphofructokinase. Potency, µM (titrated, usually from 57.5 µM), hits mostly inhibitors. actives 0.17% (n = 330,000). ATP-dependent 6-phosphofructokinase (Trypanosoma brucei brucei), O15648. T. brucei PFK, ADP-Glo luminescence; further: nearly all actives have a fitted effect of over 60% in size
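ADP-Glo luminescence quantified ADP after 45 min at room temperature, with 1.25 nM T. brucei PFK, 0.1 mM ATP and 0.5 mM fructose-6-phosphate in pH 8.0 TEA buffer. qHTS titrations up to 57 µM; curves classified by quality.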
PI5P4Ka inh: qHTS for Inhibitors of phosphatidylinositol 5-phosphate 4-kinase (PI5P4K). Phosphatidylinositol 5-phosphate 4-kinase type-2 alpha (Homo sapiens), P48426. PI5P4Kalpha enzyme, ADP-Glo luminescence, 60 min; active compounds read low. max response, %. actives 1.2% (n = 330,000). AID 652105, 2013; active means max response of -50% or lower; inconclusive means between -30% and -50%; inactive means -30% or higher; further: value at the top dose of about 77 µM
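Single end-point luminescence (ADP-Glo) quantified ADP from PI5P4Kalpha turnover; ATP 5 microM final, 1 h at RT, 0.1% CHAPS and 0.28 mM EGTA in HEPES pH 7.4.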
Tb PGK inh: qHTS Assay to Find Inhibitors of Phosphoglycerate Kinase. Phosphoglycerate kinase, glycosomal (Trypanosoma brucei brucei), P07378. PGK/GAPDH coupled, Kinase-Glo luminescence, 60 min. Potency, µM (titrated, usually from 57.5 µM), most hits filed as inhibitors. actives 0.043% (n = 380,000). AID 602233, 2012; further: nearly all actives have a fitted effect of over 60% in size
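Recombinant glycosomal PGK reaction used 1,3-bisphosphoglycerate generated in-well by GAPDH (100nM final) in 100mM TEA pH 7.6, 5mM MgCl2, 0.01% Tween-20. After 60 minutes at room temperature, ATP was read by Kinase-Glo Plus luminescence end-point.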
PI4K2A inh: qHTS for small molecular inhibitors of PI4K2A. actives 0.13% (n = 420,000). purified PI4K2A, ADP-Glo luminescence, 1 h; active compounds read low. activity change, negative = inhibition, % at 76.9 µM. Phosphatidylinositol 4-kinase type 2-alpha (Homo sapiens), Q9BTU6; in the data active means activity change below about -50%; inconclusive means mostly about -30% to -49%
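Compounds are screened against recombinant PI4K2A using PI as substrate and ATP, the latter dispensed at 300 microM. Reactions run one hour at ambient temperature before ADP-Glo detection; full inhibition defined by wells lacking enzyme.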
ADP-Glo interf: qHTS for Inhibitors of PI5P4K: ADP-Glo counter assay; 1,100 tested, under 10 active; shares compounds with PI5P4Ka inh; ADP-Glo detection counter-screen, luciferase luminescence, no enzyme; Potency, µM (series often up to 76.9 µM), hits mostly inhibitors
Hits are given with their value; 0 = inactive; ? = inconclusive; - = not tested or not shown. Shown is part of a subset that was picked to be rich in hits. Unless noted, the call rests on the fitted dose curve; in most records, active means well fitted curve in the direction sought with a large enough effect; inconclusive means small, poorly fitted or top-dose-only effect, or another doubt; inactive means no such curve, though single readings can be large; an effect the other way counts as inactive or inconclusive.

SMILES	Pin1 inh	Tb PFK inh	PI5P4Ka inh	Tb PGK inh	PI4K2A inh	ADP-Glo interf
O=c1cc(-c2ccccc2)[nH]n1-c1nc2ccccc2[nH]1	?	0	-76	0	0	0
Cc1cc2nc(-c3cccc(Cl)c3)c(Cc3cccc(Cl)c3)n2c(C)c1Br	-	-	0	-	0	-
N#Cc1c(SCC(=O)Nc2nc3ccccc3s2)sc2c(O)cc(=O)[nH]c12	?	0	-78.3	0	0	0
Cc1cc(C)nc(/N=c2/ssnc2Cl)c1	0	0	0	0	0	-
O=C(c1ccco1)N1CCN(c2ncnc3c2[nH]c2ccc(Br)cc23)CC1	?	0	-50	0	0	0
CCOc1cccc(NC(=O)CSc2sc3c(O)cc(=O)[nH]c3c2C#N)c1	0	0	-59.9	0	0	0
Cc1cc(-c2csc(N)n2)c(C)n1C	?	0	-60	0	0	0
c1ccc(Cc2nnc3sc(-c4ccco4)nn23)cc1	0	0	-51	0	0	0
COc1ccc(CNC(=O)CN(Cc2ccco2)C(=O)CNS(=O)(=O)c2ccccc2)cc1	0	0	0	0	0	-
CCC1CCCCN1C(=O)Cn1nc([N+](=O)[O-])c(Cl)c1C (stereo unspecified)	0	0	-50	0	0	0
C1=C(c2ccc(-c3ccccc3)cc2)Nc2ncnn2C1c1ccco1 (stereo unspecified)	?	0	-56	0	0	0

Assay outcomes as filed in PubChem BioAssay.
